Screens deposited in PubChem BioAssay by National Center for Advancing Translational Sciences (NCATS).
An excerpt weighted towards active compounds, which were near 12% of everything screened.
Pf growth 96h = P. falciparum growth inhibition at 96 hour, primary screen for plastid delayed-death inhibitors; 6.9% of 320,000 active; Potency, µM (doses to about 28.7 µM), for inactives: at the top dose activity change, negative = inhibition, most hits filed as inhibitors; AID 504834; P. falciparum luciferase reporter growth, 96 h; further: on the % scale 0 is the no-effect control and ±100 the full control effect
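Luminescence readout: decreased luciferase signal marks inhibited growth of reporter-expressing P. falciparum in infected red cells (2% hematocrit, 0.05% parasitemia final), exposed to compound two generations (96 h, 37 C, 5% CO2).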
Sm TGR block = inhibitors of Schistosoma mansoni thioredoxin glutathione reductase; Q962Y6; purified TGR, DTNB reduction, TNB absorbance 405 nm; Potency, µM (top dose mostly 114 µM), without a hit: top-dose activity change, negative = inhibition, most hits filed as inhibitors; 3% of 360,000 active; AID 485364; further: on the % scale 0 is the no-effect control and ±100 the full control effect; nearly all actives have a fitted effect of over 60% in size
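Kinetic colorimetric format: TGR-catalysed, NADPH-driven DTNB reduction monitored via TNB absorbance. Enzyme dispensed at 20 nM; compound exposure 15 min at room temperature before reaction start.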
SARS PLP yeast = SARS-CoV PLP inhibition in yeast. S. cerevisiae expressing SARS-CoV PLpro, growth rescue. Potency, µM (titrated, usually from 32.9 µM), for inactives: top-dose activity, positive = growth rescue, actives largely listed as activators. 0.19% of 330,000 active. AID 485353; calls by dose curve; further: 0% is about no effect; nearly all actives have a fitted effect of over 55% in size
Pf growth 48h = P. falciparum growth inhibition at 48 hours (one generation); P. falciparum luciferase growth in erythrocytes, 48 h; Potency, µM (top dose mostly 28.7 µM), without a hit: at the top dose activity change, negative = inhibition, usual class: inhibitors; 5.9% of 310,000 active; further: on the % scale 0 is the no-effect control and ±100 the full control effect
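A one-generation exposure of luciferase-tagged malaria parasites in RPMI 1640/Albumax erythrocyte culture, 37 C and 5% CO2. Inhibition is inferred from decreased luminescence after adding detection reagent.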
Active calls of the source: *; ? = inconclusive; . = not tested or not shown; [ ] = remark or other dose. Unless noted, the call rests on the fitted dose curve; in most records, active means well fitted curve in the direction sought with a large enough effect; inconclusive means small, poorly fitted or top-dose-only effect, or another doubt; inactive means no such curve, though single readings can be large; an effect the other way counts as inactive or inconclusive. Potency means the concentration at half of the fitted maximal effect.

SMILES	Pf growth 96h	Sm TGR block	SARS PLP yeast	Pf growth 48h
O=C(Nc1ccccc1)N1CCN(c2ccc(F)cc2)CC1	?	-0.8%	-41.5%	13.1µM*
CCOC(=O)C1CCN(C(=O)c2oc3ccc4c(c3c2C)C(O)CC2(CCCCC2)O4)CC1 (stereo not drawn)	0.0%	8.4%	2.2%	?
CCOC(=O)C1CCCN(C2=NC(=O)/C(=C/c3ccc(N(C)C)cc3)S2)C1 (stereo not drawn)	26.0%	-0.8%	0.2%	6.57µM*
Cc1cc(C)c2oc(-c3ccc(Cl)c(NC(=O)c4cccs4)c3)nc2c1	.	-9.5%	.	.
Cc1ccc(NC(=O)N2CCC(N3CCN(Cc4ccccc4)C(=O)C3=O)CC2)cc1Cl	.	-2.9%	.	.
CCOc1ccc(NC(=O)c2c(NC(=O)CNCCN3CCOCC3)sc3c2CCC3)cc1	6.1%	-3.4%	3.0%	0.329µM*
COc1cccc(NC(=O)CN(C)C(=O)c2ccc3c(c2)S(=O)(=O)N=C2CCCCCN23)c1	-1.7%	4.0%	5.5%	-0.4%
COc1ccc(CN(C)c2ccc(S(=O)(=O)N3CCN(C)CC3)cc2[N+](=O)[O-])cc1OC	14.7µM*	-13.6%	-6.6%	11.7µM*
CCN1CCN(Cc2ccc(NC(=O)c3cc(NC(=O)c4cncc(-c5cccs5)c4)cc(OC)c3)cc2C(F)(F)F)CC1	?	-23.5%	-1.4%	?
Cc1ccc(CNC(=O)CCCOc2cc(=O)n(C)c3ccccc23)o1	15.8%	12.6µM*	-2.2%	?
Cc1cc(NC(=O)CSc2nnnn2C2CCCC2)no1	7.38µM*	-0.7%	3.5%	14.9%
CCC(C)(C)n1nnnc1C(c1cc2ccc(OC)cc2[nH]c1=O)N1CCN(C2CCCCC2)CC1 (stereo not drawn)	.	?	-0.8%	10.4µM*
CNc1oc(-c2ccccc2)nc1S(=O)(=O)c1ccc(C)cc1	?	0.0%	-4.6%	-11.9%
Fc1cccc(Cl)c1CNc1n[nH]c(-c2ccco2)n1	.	-6.5%	.	.
C=CCN1C=C2C(=O)C(C)(OC(=O)C3CCCC3)C(=O)C=C2C=C1c1ccsc1 (stereo not drawn)	?	-20.9%	1.5%	?
S=C(Nc1ccccc1Cl)N(Cc1cccnc1)Cc1ccco1	?	-1.2%	0.2%	4.15µM*
O=C1COc2ccc(-c3csc(NCC4CCCO4)n3)cc2N1 (stereo not drawn)	14.7µM*	2.9%[11.4 µM]	2.0%	.
Cc1cc(C)c(S(=O)(=O)N2CCN(C(=O)c3cc(=O)[nH]c4ccccc34)CC2)c(C)c1	?	-14.0%	3.3%	11.7µM*
CCOC(=O)Nc1ccc2c(COC(=O)CNS(=O)(=O)c3ccc(NC(C)=O)cc3)cc(=O)oc2c1	42.5%	4.5%	-1.0%	30.8%
Cc1ccc(NC(=S)N2CCN(S(C)(=O)=O)CC2)cc1	10.4µM*	-19.7%	9.8%	38.8%
CCCOc1ccc(NC(=O)CC2C(=O)N(c3ccc(C)cc3)C(=O)N2C(C)C)cc1 (stereo not drawn)	.	4.8%	.	.
COc1ccc(-c2nc3ncccc3n2O)cc1	36.1%	9.5%	-0.3%	57.0%
CCOC(=O)N1CCN(C(=O)C2CCN(S(=O)(=O)c3ccc(NC(C)=O)cc3)CC2)CC1	8.28µM*	-17.8%	-9.9%	?
Cc1ccc(S(=O)(=O)N2CCN(C(=O)CCc3c[nH]c4ccccc34)CC2)c(C)c1	7.38µM*	-14.7%	-3.6%	?
CCN(CC)CC(=O)c1c[nH]c2ccccc12	2.94µM*	-30.5%	-8.8%	-9.7%
SMILES	Pf growth 96h	Sm TGR block	SARS PLP yeast	Pf growth 48h
CCCNC(=O)N1[C@H]2CC[C@@H]1C(C(=O)OC)=C(c1ccc(-c3ccccc3)c(F)c1)C2	?	1.5%	2.5%	9.28µM*
Fc1cc(F)c2nc(N3CCCCC3)sc2c1	8.28µM*	12.0%	9.5%	45.3%
O=C(Nc1ccc(N2CCCCC2)c(S(=O)(=O)Nc2ccccc2Cl)c1)c1cccnc1	.	.	-10.6%	.
Oc1ccc(C(c2nnnn2CCc2ccccc2)N2CCN(c3nc4ccccc4s3)CC2)cc1 (stereo not drawn)	?	8.91µM*	4.8%	?
Cc1nn(Cc2c(F)c(F)c(F)c(F)c2F)c(C)c1NC(=O)c1cccc(COc2ccccc2Cl)c1	288.9%	-19.0%	1.5%	137.2%
Cc1ccccc1C(=O)N1CCC(C(=O)Nc2ccc(C)c(S(=O)(=O)N3CCCCC3)c2)CC1	?	-3.9%	-3.6%	13.1µM*
CN(CC(=O)Nc1ccccc1C(F)(F)F)C(=O)c1ccc(-c2ccc(Cl)cc2)o1	2.62µM*	-11.6%	-3.8%	2.94µM*
CC1(OC(=O)CCc2ccccc2)C(=O)C=C2C=C(c3ccc(C#N)cc3)N(C3CC3)C=C2C1=O (stereo not drawn)	?	-19.8%	4.1%	13.1µM*
Cc1cc2c(s1)c1c(C)nn(Cc3ccccc3F)c(=O)c1n2C	7.5%	-4.8%	5.01µM*	?
C#CCOCCOCCOCCNc1nc(N2CCN(C(=O)CCCCCCCCCCNC(=O)[C@H](CO)n3cc(CCCSC)nn3)CC2)nc(N2CCN(C(=O)CCCCCCCCCCNC(=O)[C@@H]([C@H](C)O)n3cc(C)nn3)CC2)n1	0.0928µM*	44.7µM*	-3.8%	0.294µM*
Cc1ccc(NC2CCCN(C(=O)C3CCCC3)C2)cc1C (stereo not drawn)	13.1µM*	0.8%	13.9%	20.6%
